Source: PubChem BioAssay
An excerpt weighted towards active compounds, which were near 1.4% of everything screened.
OPRM1-OPRD1 ag: OPRM1-OPRD1 heterodimerization agonism; P35372+P41143; 340,000 tested, 0.3% active; activation, % at 9.3 µM; AID 504326; cells, luminescence; in the data active = activation above about 18%
Target sequence (P35372 whole entry, looked up): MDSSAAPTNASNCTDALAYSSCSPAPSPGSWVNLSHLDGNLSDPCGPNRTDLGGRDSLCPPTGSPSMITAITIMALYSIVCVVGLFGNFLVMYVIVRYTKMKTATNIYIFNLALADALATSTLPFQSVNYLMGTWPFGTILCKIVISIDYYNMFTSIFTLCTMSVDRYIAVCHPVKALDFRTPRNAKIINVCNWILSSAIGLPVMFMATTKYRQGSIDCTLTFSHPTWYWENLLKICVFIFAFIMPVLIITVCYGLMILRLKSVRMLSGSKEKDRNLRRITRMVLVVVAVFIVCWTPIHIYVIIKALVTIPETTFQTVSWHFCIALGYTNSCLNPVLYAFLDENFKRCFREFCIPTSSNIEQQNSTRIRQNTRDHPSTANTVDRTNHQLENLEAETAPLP
Target sequence (P41143 whole entry, looked up): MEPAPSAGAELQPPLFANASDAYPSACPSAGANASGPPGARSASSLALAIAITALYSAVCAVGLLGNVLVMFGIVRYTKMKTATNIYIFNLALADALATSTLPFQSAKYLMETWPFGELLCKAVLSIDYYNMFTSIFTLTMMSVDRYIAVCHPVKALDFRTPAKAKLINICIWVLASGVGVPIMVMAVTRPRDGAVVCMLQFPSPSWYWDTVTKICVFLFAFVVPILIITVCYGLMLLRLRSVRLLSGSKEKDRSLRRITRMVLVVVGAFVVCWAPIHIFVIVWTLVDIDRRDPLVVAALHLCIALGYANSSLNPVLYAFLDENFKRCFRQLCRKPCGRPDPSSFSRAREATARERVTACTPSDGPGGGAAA
MOR-DOR inv ag: inverse agonist of human OPRM1-OPRD1 heterodimerization. cell-based MOR-DOR heterodimer luminescence, inverse agonism. AID 504357. P35372+P41143. inhibition, % at 9.3 µM. 340,000 tested, 0.21% active; in the data active = inhibition above about 22%, passing the limit was not always enough
HTR5A ag ctr: counter-screen for OPRM1-OPRD1 agonists: human HTR5A agonism; 340,000 tested, 0.61% active; HTR5A agonist assay, luminescence, cell-based; AID 504692; activation, % at 9.3 µM; in the data active = activation mostly above about 9.5%, no sharp cut-off; inactive = mostly below about 7.6%
MIN6 prolif-1: inducers of beta-cell replication in MIN6 cells; proliferation, % at 10 µM; 330,000 tested, 0.29% active; MIN6 cells proliferation, ATPlite luminescence, 48 h; cells starved in 0.2% serum; 100% = growth in 10% serum; AID 2380;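 active = compounds whose signal lies at least 3.5 SD above the mean of all wells on their plate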
HTR5A inv ag: HTR5A inverse agonism, opioid heterodimer counter-screen; HTR5A cell line, luminescence; P47898; inhibition, % at 9.3 µM; 340,000 tested, 0.083% active; in the data active = inhibition mostly above about 23%, no sharp cut-off; inactive = mostly below about 18%
pCIP destab: compounds decreasing mouse p/CIP protein stability. Q05BA5. F442A p/CIP-EGFP cells, EGFP fluorescence, 16 h. 290,000 tested, 0.01% active. decrease of EGFP signal, % at 10 µM;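 active = EGFP signal decrease of at least 30% at 10 µM or well 3 SD below plate mean, unless failing retest; inactive = the rest, including hits failing retest or dose response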
MIN6 prolif-2: confirmation of inducers of beta-cell replication in MIN6 cells. 920 tested, under 10 active. MIN6 beta-cell proliferation, ATPlite luminescence, 48 h; cells kept in 0.2% serum; scaled between 0.2% and 10% serum. shares compounds with MIN6 prolif-1. proliferation increase, % at 50 µM. AID 463095;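 active = proliferation increase above 40% at any of the four tested concentrations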
Of the large screens only hits and unclear results are named; the others gave an inactive call (follow-up assays come after a bar, where shown); ! = repeats disagree.

Cc1cc(NC(=O)CCC(=O)N(Cc2cccs2)C(C)(C)C(=O)NC2CCCCC2)no1	MIN6 prolif-1 6.2 | MIN6 prolif-2 inactive
COc1ccc(-c2csc3ncnc(N4CCN(C(=O)c5ccco5)CC4)c23)cc1	MIN6 prolif-1 11 (no result: pCIP destab) | MIN6 prolif-2 inactive
CCN(CC)CCOC(=O)/C=C/c1ccccc1	none
COc1ccccc1OCC(=O)Nc1cc(S(=O)(=O)N2CCOCC2)ccc1N1CCCCC1	none (no result: pCIP destab)
Cc1ccc(C(=O)C2=C(O)C(=O)N(Cc3cccnc3)C2c2ccc(OC(C)C)cc2)o1 (stereo unspecified)	none
CCc1nc(N)c(C#N)c(-c2ccco2)c1C	MIN6 prolif-1 7.1 | MIN6 prolif-2 inactive
CC1CN(C(=O)CNC(=O)COc2ccccc2)CC(C)O1 (stereo unspecified)	none (no result: pCIP destab)
CCN1CCN(C(=O)Cn2ncc3ccsc3c2=O)CC1	MIN6 prolif-1 9.8 | MIN6 prolif-2 inactive
Cc1ccsc1C(C(=O)NC(C)(C)C)N(Cc1ccco1)C(=O)c1csnn1 (stereo unspecified)	MIN6 prolif-1 10 | MIN6 prolif-2 inactive
Cc1nc(C)n(C(Oc2ccc(Cl)cc2Cl)C(=O)C(C)(C)C)n1 (stereo unspecified)	none (no result: pCIP destab)
C[C@H]1CN(S(=O)C(C)(C)C)[C@H](CCO)/C1=C\CCO (stereo partly specified)	none (no result: MIN6 prolif-1, pCIP destab)
COc1ccc(C(=O)CNc2ccccc2CO)cc1	none
Cc1ccc(NC(=O)CN(C)C(=O)CNC(=O)c2cccs2)cc1	MIN6 prolif-1 12 (no result: pCIP destab) | MIN6 prolif-2 inactive
COc1ccc(-c2n[nH]c(=S)n2C2CCCCC2)cc1	MIN6 prolif-1 7.6 | MIN6 prolif-2 inactive
CCc1ccc(C(=O)COC(=O)CNC(=O)Cc2ccccc2)cc1	none
COc1cc(/C(C)=N/NC(=O)c2nnn(-c3nonc3N)c2-c2cccs2)ccc1O	MIN6 prolif-1 4.6 | MIN6 prolif-2 inactive
O=C(NCc1ccco1)C(c1ccco1)N(Cc1cccs1)C(=O)Cn1nnc2ccccc21 (stereo unspecified)	MIN6 prolif-1 8.0 | MIN6 prolif-2 inactive
COCCCNC(=O)CN(c1ccc(F)cc1)S(=O)(=O)c1ccc2c(c1)OCCO2	MIN6 prolif-1 6.0 | MIN6 prolif-2 inactive
CCOc1cc(/C=N/n2nnnc2N)ccc1OCc1c(C)no[n+]1[O-]	MIN6 prolif-1 0.0 | MIN6 prolif-2 inactive
CC(=O)NCCc1nc2cc(NC(=O)COc3ccc(C)cc3)ccc2n1C	MIN6 prolif-1 9.2 | MIN6 prolif-2 inactive
CCNc1nc(N)c(C(=C(C#N)C#N)c2ccccc2)s1	MIN6 prolif-1 7.3 | MIN6 prolif-2 inactive
COc1ccc(Cl)cc1C(=O)OCC(=O)NCCNC(=O)COC(=O)c1cc(Cl)ccc1OC	MIN6 prolif-1 9.7 | MIN6 prolif-2 inactive
O=C(CN1CCC(Cc2ccccc2)CC1)N1CCc2ccccc2C1	MIN6 prolif-1 9.0 | MIN6 prolif-2 inactive
COc1cc(N)c(Cl)cc1C(=O)OCC(=O)NCC1CCCCC1	MIN6 prolif-1 8.8 (no result: pCIP destab) | MIN6 prolif-2 inactive
COCCN(C(=O)CSc1nc2ccccc2s1)c1c(N)n(Cc2ccccc2)c(=O)[nH]c1=O	none (no result: MIN6 prolif-1, pCIP destab)
CSCCC(NC(=O)COc1ccccc1)C(=O)N1CCOCC1 (stereo unspecified)	none (no result: pCIP destab)
Cc1cccn2c(=O)c(/C=C(\C#N)C(N)=O)c(N3CCN(c4ccccc4)CC3)nc12	MIN6 prolif-1 6.9 | MIN6 prolif-2 inactive
COc1cccc([C@@H]2CC=C(C(=O)O)[C@H](c3ccccc3F)N2S(=O)(=O)c2ccc(C)cc2)c1	none (no result: pCIP destab)
CCOC(=O)C1(CC2CCCCO2)CCN(Cc2nccn2-c2cccc(C)c2)CC1 (stereo unspecified)	none
COc1cccc(N2C(=O)C3CCCN3C2=S)c1 (stereo unspecified)	none
CCCCNc1ccc(S(N)(=O)=O)cc1[N+](=O)[O-]	MIN6 prolif-1 6.0 (no result: OPRM1-OPRD1 ag, MOR-DOR inv ag, HTR5A ag ctr, HTR5A inv ag) | MIN6 prolif-2 inactive
COc1ccc(CN(C)C(=O)C2CCN(S(=O)(=O)c3cccs3)CC2)cc1F	none (no result: pCIP destab)
CCOc1ncccc1C(=O)OC(C)C(=O)Nc1ccc(Cl)cn1 (stereo unspecified)	MIN6 prolif-1 13 (no result: pCIP destab) | MIN6 prolif-2 inactive
COC(=O)C1CC(C(=O)OC)C2C(C(=O)OC)CC(C(=O)OC)C12 (stereo unspecified)	none (no result: MIN6 prolif-1, pCIP destab)
CC1CN(Cc2ccccc2)c2ccccc2NC1=S (stereo unspecified)	MIN6 prolif-1 0.0 | MIN6 prolif-2 inactive
O=C(COC(=O)C1CCN(S(=O)(=O)c2ccccc2)CC1)NCCc1ccccc1	none (no result: pCIP destab)
Cc1cc(C)c2c(c1)/C(=N/NC(=O)c1cc(C)oc1C)CCC2	MIN6 prolif-1 0.0 | MIN6 prolif-2 inactive
CCC(C)(C(=O)NC1CCCC1)N(Cc1ccco1)C(=O)Cc1cccs1 (stereo unspecified)	MIN6 prolif-1 12 | MIN6 prolif-2 inactive
O=C(COC(=O)CNC(=O)c1ccccc1)Nc1ccc(Cl)cn1	none (no result: pCIP destab)
Cc1cc(C)n(CCCNC(=O)C2CC(=O)N(Cc3ccccc3)C2)n1 (stereo unspecified)	none (no result: pCIP destab)
O=C(NC1CCN(Cc2ccccc2)CC1)c1ccccc1	MIN6 prolif-1 8.2 | MIN6 prolif-2 inactive
Cc1onc(-c2ccccc2)c1C(O)c1ccc(F)cc1 (stereo unspecified)	MIN6 prolif-1 10 | MIN6 prolif-2 inactive
Cc1[nH]n(-c2ccccc2)c(=O)c1C=NCCc1ccccc1	none
COc1ccc(C(=O)NC(=S)Nc2cccc3nc(C)ccc23)cc1OC	none (no result: OPRM1-OPRD1 ag, MOR-DOR inv ag, HTR5A ag ctr, HTR5A inv ag)
CC(O)CNc1cc(N)c([N+](=O)[O-])cc1[N+](=O)[O-] (stereo unspecified)	MIN6 prolif-1 0.0 | MIN6 prolif-2 inactive
COc1nc(-c2ccncc2)nc2ccccc12	MIN6 prolif-1 6.2 | MIN6 prolif-2 inactive
c1ccc2c(N3CCCC3)nc(-c3ccncc3)nc2c1	MIN6 prolif-1 14 | MIN6 prolif-2 inactive
COc1ccccc1NC(=O)COC(=O)C1CC2CCCC(C1)C2=O (stereo unspecified)	none (no result: pCIP destab)
O=C(Nc1ccc(Cl)c(C(=O)N2CCOCC2)c1)c1ccccc1	none
O=C1N(c2ccccc2C(F)(F)F)O[C@@]1(c1ccccc1)C1CCCCC1	none (no result: pCIP destab)
COc1ccc(C2=NN(CN3C(=O)C(=O)c4ccccc43)C(c3ccc(Br)cc3)C2)cc1 (stereo unspecified)	none
Cc1ccc(/C=C/S(=O)(=O)NCCC(=O)NCc2ccccc2F)cc1	none (no result: pCIP destab)
CC(=O)Nc1ccc(NC(=O)C(C)OC(=O)c2cccc(S(=O)(=O)N3CCCCCC3)c2)cc1 (stereo unspecified)	MIN6 prolif-1 12 (no result: pCIP destab) | MIN6 prolif-2 inactive
O=C(COC(=O)c1cnccn1)c1ccc2ccccc2c1	none
COc1ccccc1NC(=O)CSc1c2c(nc3ccccc13)CCC2	MIN6 prolif-1 8.4 | MIN6 prolif-2 inactive
